For part of these data: Measured potencies and affinities stand elsewhere.
Columns and labels:
Parameters in all cases: scale not given: direction of the effect not stated beside the values
[1] = target: Protein translocase subunit SecA (Escherichia coli (strain K12)) (UniProt P10408); test: Assay to Identify E. coli SecA ATPase Inhibitors; format: functional; conditions: 30 µM
[2] = target: T1, Ubiquitin-activating enzyme e1, putative (Leishmania donovani (strain BPK282A1)) (UniProt E9BSI1); test: Leishmania donovani Ubiquitin Activating Enzyme (LdE1); format: functional; conditions: 30 µM
T1 sequence (whole entry): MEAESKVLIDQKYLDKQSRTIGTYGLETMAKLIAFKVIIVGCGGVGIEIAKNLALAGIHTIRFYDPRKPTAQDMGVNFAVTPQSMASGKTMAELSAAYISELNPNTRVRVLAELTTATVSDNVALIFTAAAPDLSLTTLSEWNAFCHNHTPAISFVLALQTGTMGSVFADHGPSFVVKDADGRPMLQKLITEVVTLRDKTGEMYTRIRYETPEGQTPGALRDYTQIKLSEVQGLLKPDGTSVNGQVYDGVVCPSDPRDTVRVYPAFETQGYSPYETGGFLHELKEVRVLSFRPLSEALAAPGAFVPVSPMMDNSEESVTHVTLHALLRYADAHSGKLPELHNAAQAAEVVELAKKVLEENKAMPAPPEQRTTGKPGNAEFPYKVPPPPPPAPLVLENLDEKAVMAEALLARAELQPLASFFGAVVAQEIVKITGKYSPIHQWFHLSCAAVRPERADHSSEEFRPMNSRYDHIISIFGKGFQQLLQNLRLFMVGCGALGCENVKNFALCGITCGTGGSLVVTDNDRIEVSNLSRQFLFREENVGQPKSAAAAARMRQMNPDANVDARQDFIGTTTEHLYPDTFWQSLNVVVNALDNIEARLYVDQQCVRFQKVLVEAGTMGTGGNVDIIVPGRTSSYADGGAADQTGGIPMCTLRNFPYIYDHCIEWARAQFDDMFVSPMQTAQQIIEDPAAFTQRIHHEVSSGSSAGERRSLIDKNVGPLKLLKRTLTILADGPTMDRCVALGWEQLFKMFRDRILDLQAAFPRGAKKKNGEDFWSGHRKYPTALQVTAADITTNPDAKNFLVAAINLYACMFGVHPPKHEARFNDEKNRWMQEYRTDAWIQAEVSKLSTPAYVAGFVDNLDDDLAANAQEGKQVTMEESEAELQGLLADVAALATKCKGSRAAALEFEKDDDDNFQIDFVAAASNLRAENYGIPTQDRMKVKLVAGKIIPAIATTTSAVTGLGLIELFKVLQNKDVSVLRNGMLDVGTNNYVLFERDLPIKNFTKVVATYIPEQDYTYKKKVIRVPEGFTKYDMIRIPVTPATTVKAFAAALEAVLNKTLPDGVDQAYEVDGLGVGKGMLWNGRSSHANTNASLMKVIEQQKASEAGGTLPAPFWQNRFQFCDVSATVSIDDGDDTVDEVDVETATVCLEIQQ

[3] = target: AMP-activated protein kinase, AMPK (Homo sapiens) (UniProt P54646+O43741+P54619+Q9UGJ0+Q9Y478+Q13131+Q9UGI9); test: AMP-dependent Kinase enzyme assay. An in vitro enzyme assay that detects ADP turnover that is directly proportional to AMPK activity. This uses naive AMPK that is activated during the assay with MK-8722; format: functional; conditions: 30 µM
[4] = target: Sialic acid-binding Ig-like lectin 9 (Homo sapiens) (UniProt Q9Y336); test: Hs-Siglec9 ALPHAscreen SOP 20170721; conditions: 10 µM
Sialic acid-binding Ig-like lectin 9 (Homo sapiens), sequence (Q9Y336 whole entry): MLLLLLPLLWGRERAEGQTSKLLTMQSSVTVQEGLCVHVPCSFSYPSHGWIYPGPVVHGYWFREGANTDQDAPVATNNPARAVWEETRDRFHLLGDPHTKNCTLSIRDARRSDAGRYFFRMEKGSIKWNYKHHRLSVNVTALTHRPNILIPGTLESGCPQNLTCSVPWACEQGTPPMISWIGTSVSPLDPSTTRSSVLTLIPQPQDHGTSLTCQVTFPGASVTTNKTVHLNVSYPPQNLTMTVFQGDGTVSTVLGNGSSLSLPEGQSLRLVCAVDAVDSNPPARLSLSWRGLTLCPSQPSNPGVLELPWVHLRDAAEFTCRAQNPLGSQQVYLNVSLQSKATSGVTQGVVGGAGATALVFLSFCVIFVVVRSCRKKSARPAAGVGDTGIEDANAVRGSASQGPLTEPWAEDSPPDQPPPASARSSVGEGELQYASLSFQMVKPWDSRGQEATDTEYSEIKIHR

Trypanosoma cruzi = test: Trypanosoma cruzi phosphomannomutase and mannose-1-phosphate guanylyltransferase assay; format: functional; conditions: 10 µM
[5] = target: T2, Arginase-2, mitochondrial (Homo sapiens) (UniProt P78540); test: in vitro enzyme assay to detect the production of urea directly proportional to the activity of Arginase II; format: functional; conditions: 33.3 µM; note: in the data most compounds retested in dose-response had high values
T2 sequence (whole entry): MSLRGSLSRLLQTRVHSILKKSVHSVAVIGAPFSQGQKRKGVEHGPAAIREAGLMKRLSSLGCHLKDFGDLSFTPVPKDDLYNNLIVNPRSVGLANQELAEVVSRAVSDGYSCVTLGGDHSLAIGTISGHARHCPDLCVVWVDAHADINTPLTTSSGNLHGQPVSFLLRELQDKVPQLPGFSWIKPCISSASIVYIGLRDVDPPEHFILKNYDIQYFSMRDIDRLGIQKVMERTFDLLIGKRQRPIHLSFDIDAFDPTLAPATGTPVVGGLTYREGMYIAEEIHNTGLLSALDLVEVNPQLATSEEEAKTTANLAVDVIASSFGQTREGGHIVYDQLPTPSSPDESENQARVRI

[6] = target: T3, Proteasome subunit beta (Trypanosoma cruzi) (UniProt O96673); test: Trypanosoma cruzi proteasome chymotrypsin-like activity (TcProtChymo) assay.; note: in the data most compounds retested in dose-response had high values; format: functional; conditions: 9.37 µM
T3 sequence (whole entry): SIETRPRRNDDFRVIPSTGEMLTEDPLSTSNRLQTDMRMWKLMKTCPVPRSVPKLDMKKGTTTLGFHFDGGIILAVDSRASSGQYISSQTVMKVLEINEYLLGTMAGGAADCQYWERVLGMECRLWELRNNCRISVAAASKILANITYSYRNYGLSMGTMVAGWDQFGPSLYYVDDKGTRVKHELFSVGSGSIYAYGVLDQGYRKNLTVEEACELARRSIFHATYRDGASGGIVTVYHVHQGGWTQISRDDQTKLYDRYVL

Homo sapiens = organism: Homo sapiens; test: To identify inhibition of the IFN signalling (Jak-Stat) pathway via expression of an eGFP reporter gene under the control of an IFN-stimulated response element (ISRE) containing MxA promoter.; format: functional; conditions: 30 µM
[7] = target: T4, Tyrosyl-tRNA synthetase, putative (Trypanosoma cruzi (strain CL Brener)) (UniProt Q4DSP6); test: Trypanosoma cruzi tyrosyl tRNA synthetase (TcYRS) _High Tyrosine SOP; format: functional; conditions: 30 µM; note: in the data most compounds retested in dose-response had high values
T4 sequence (whole entry): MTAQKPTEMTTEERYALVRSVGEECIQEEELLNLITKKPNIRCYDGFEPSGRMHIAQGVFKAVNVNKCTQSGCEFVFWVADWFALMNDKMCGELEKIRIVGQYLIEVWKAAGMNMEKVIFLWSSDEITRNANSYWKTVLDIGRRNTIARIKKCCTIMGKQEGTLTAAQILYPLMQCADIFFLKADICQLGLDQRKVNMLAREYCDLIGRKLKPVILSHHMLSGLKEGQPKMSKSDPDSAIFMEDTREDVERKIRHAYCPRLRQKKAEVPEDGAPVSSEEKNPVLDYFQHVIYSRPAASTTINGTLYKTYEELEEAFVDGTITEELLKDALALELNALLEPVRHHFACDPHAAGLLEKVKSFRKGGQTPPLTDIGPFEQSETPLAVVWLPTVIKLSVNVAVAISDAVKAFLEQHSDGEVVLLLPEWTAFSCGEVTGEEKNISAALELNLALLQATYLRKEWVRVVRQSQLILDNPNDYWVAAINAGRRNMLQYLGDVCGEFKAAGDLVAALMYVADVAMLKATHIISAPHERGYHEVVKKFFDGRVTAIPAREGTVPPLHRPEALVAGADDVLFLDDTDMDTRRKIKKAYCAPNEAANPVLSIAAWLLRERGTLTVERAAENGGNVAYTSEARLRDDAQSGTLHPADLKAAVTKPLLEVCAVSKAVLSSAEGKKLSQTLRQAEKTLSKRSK

[8] = target: T4, Tyrosyl-tRNA synthetase, putative (Trypanosoma cruzi (strain CL Brener)); test: Trypanosoma cruzi tyrosyl tRNA synthetase (TcYRS) SOP; format: functional; conditions: 30 µM
[9] = target: Chromo domain-containing protein 1 (Saccharomyces cerevisiae (strain ATCC 204508 / S288c) (Baker's yeast)) (UniProt P32657); test: ScCHD-1 Enzyme Inhibition Assay; format: functional; conditions: 30 µM; note: in the data most compounds retested in dose-response had high values
Chromo domain-containing protein 1 (Saccharomyces cerevisiae (strain ATCC 204508 / S288c) (Baker's yeast)), sequence (P32657 whole entry, the tested form may be a part): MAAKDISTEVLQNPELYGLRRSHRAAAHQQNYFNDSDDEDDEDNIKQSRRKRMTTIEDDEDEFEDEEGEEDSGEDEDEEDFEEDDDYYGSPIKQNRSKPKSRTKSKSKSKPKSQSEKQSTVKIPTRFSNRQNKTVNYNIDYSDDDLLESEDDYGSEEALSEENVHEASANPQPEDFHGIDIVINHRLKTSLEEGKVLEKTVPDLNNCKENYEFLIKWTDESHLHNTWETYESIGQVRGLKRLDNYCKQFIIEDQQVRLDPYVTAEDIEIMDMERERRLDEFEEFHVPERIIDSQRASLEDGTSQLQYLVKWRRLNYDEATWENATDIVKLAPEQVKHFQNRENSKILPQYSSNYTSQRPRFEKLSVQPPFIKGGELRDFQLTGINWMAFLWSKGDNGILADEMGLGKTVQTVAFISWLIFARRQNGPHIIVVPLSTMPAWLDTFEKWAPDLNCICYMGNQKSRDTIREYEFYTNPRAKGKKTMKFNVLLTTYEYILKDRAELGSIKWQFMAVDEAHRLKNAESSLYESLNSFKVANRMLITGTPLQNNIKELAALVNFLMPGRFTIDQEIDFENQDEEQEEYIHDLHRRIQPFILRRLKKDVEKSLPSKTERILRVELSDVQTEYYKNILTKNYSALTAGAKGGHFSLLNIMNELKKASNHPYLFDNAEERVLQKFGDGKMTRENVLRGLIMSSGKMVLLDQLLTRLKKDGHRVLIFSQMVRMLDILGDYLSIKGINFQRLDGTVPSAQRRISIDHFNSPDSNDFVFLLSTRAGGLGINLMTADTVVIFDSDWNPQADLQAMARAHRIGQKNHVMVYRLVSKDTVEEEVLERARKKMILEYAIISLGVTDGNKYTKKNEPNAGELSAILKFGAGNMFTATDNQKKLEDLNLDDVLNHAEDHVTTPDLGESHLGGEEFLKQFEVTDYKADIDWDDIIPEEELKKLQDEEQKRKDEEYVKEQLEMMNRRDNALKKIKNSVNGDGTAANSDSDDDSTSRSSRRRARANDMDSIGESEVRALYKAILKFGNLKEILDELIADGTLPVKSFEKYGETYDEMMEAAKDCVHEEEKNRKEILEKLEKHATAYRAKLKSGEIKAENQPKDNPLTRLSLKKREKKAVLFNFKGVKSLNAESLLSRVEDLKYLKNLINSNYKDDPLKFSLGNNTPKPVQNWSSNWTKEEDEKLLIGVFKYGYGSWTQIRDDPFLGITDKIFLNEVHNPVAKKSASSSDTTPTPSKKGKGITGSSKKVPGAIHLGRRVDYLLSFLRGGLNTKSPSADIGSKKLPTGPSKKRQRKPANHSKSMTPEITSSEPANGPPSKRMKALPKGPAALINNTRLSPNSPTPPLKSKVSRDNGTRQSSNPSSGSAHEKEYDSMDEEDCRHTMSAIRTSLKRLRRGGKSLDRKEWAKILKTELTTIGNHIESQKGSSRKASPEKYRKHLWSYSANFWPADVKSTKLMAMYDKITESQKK

Protein translocase subunit SecA (Escherichia coli (strain K12)), sequence (P10408 whole entry): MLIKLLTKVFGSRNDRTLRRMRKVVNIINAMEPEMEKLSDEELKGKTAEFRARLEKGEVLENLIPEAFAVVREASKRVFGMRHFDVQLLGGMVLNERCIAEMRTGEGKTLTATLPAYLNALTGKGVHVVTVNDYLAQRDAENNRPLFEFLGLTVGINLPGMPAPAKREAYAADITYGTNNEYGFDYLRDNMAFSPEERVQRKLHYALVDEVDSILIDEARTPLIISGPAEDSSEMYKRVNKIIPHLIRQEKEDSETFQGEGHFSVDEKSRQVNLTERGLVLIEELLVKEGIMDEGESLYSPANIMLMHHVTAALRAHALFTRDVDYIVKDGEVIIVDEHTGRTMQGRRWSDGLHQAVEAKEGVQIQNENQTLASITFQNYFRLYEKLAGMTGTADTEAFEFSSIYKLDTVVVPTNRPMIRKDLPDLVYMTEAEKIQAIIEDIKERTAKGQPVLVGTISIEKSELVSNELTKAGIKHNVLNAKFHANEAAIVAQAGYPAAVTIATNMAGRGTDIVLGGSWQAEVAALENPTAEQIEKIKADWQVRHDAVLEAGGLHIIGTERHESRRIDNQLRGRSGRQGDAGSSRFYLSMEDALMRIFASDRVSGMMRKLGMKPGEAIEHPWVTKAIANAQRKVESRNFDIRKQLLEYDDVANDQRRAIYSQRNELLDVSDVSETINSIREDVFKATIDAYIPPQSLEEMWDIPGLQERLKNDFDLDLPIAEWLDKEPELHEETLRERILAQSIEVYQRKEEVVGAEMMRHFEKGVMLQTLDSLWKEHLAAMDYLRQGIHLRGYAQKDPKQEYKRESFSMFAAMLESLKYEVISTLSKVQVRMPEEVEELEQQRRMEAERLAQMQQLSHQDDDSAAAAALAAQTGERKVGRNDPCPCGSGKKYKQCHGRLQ

Row | Compound | Percent Effect [1] | Percent Effect [2] | Percent Effect [3] | Percent Effect [4] | Percent Effect (Trypanosoma cruzi) | Percent Effect [5] | Percent Effect [6] | Percent Effect (Homo sapiens) | Percent Effect [7] | Percent Effect [8] | Percent Effect [9]
1 | CCN(Cc1ccc2c(c1)OCCO2)C(=O)NCc1nc(C)cs1 | 0.275% | 10.4% | -0.784% | -5.04% | -0.294% | 4.84% | 14.6% | 11.4% | 4.76% | 11.8% | -19.3%
2 | COc1cc(CNC(=O)NCCCF)cc(Br)c1OC | -5.95% | -2.67% | 3.23% | -1.26% | -2.24% | 0% | -0.174% | 25.5% | 1.64% | 1.24% | 1.39%
3 | CCOCC1CN(C(=O)c2ccncc2)Cc2nn(C)cc21 (stereo unspecified) | 2.34% | 16% | -4.74% | 2.25% | 0.193% | -51.1% | 9.23% | -2.51% | 6.25% | 22.5% | -3.97%
4 | CCOCCn1nnc(C2(NC(=O)c3ccccc3)CCCC2)n1 | -7.55% | 8% | -2.14% | 0.531% | -0.292% | 4.17% | -18.8% | -0.698% | 10.4% | 11.1% | -4.99%
5 | CCN(CC)C(CNS(=O)(=O)c1ccc(C(=O)NC)cc1)c1ccco1 (stereo unspecified) | -3.83% | 5.41% | 3.15% | -5.57% | -5.47% | -1.67% | 18.5% | 13.1% | 9.9% | 6.1% | 7.75%
6 | Cc1ccc(CN2C[C@@H]3COC[C@@H](NS(C)(=O)=O)[C@@H]3C2)o1 | -1.26% | 2.67% | -0.569% | -2.48% | 8.69% | -54.7% | 12.5% | -3.72% | 1.04% | 17.5% | -8.24%
7 | COCC(c1cccc(C(F)(F)F)c1)N(C)C(=O)c1cc(C)n[nH]1 (stereo unspecified) | 0.248% | 18.4% | -1.4% | -4.5% | -3.01% | 2.68% | 9.02% | 0.723% | 1.47% | 12.2% | -13%
8 | Cc1nc(C)n(CC2CCCN2Cc2nc(-c3cccs3)no2)n1 (stereo unspecified) | -2.92% | -7.89% | 1.44% | 6.54% | -0.188% | 2.3% | 6.85% | 17.8% | 5.39% | 12.2% | 1.98%
9 | Cc1cc(C)c(CNC(=O)N(C)Cc2sccc2C)c(=O)[nH]1 | -4.14% | 18.4% | -5.42% | -3.09% | -3.46% | -2.88% | 2.62% | 9.33% | 4.43% | 11.1% | -4.59%
10 | CC(=O)N1CCCN(C(=O)NCCc2ccc(Cl)s2)CC1 | -2.98% | -1.27% | 2.05% | 0.11% | 2.97% | -4.95% | 6.35% | 15.8% | 3.12% | 7.59% | 7.14%
11 | O=C(NS(=O)(=O)c1ccc2c(c1)OCCO2)c1ccc(Br)cc1F | -3.37% | -13.9% | 13.5% | 1.7% | -2.36% | 1.07% | 12% | -21.1% | -13.5% | -15.2% | -10.5%
12 | Cc1n[nH]c(C)c1-c1cnc(CC2CCN(C)C2)cn1 (stereo unspecified) | -1.87% | 2.67% | 9.74% | 4.94% | 3.94% | -3.5% | 0.793% | -2.19% | 4.25% | 6.41% | -1.01%
13 | Cc1nc(-c2ccccc2)sc1C(=O)NCCNc1ncccn1 | -4.03% | -2.63% | -5.12% | -0.445% | -7.94% | 4.32% | 3.98% | 8.09% | 6.4% | 11.1% | 5.7%
14 | CC(C)N(CC(N)=O)Cc1csc(Cc2ccccc2)n1 | -3.88% | 12.7% | 0.223% | -4.46% | -6.7% | 0% | 5.82% | 41.7% | -1.48% | 11.4% | -6.32%
15 | CCN1CCC(CNC(=O)NCc2cc(-c3ccc(C)cc3)no2)C1 (stereo unspecified) | 0.151% | 0% | -6.65% | 3.46% | 3.44% | -3.14% | 12.2% | 5.69% | 10.9% | 25.6% | -5.52%
16 | Cc1ccc(C(C)N(C)Cc2nc3c(cnn3C)c(=O)[nH]2)cc1 (stereo unspecified) | 0.32% | 16.2% | -5.9% | 6.25% | 1.21% | 3.88% | 15.8% | 21.7% | 7.92% | 13.4% | -7.48%
17 | CC(C)NC(=O)N1CCC2(COCc3cnc(-c4cccnc4)nc32)C1 (stereo unspecified) | -3.55% | 2.7% | 6.5% | 0.534% | -6.94% | 4.78% | 12% | 6.17% | 1.08% | 5.13% | 2.74%
18 | Cc1nc(C)n(CC2CCCN(Cc3nnc(C(C)(C)C)o3)C2)n1 (stereo unspecified) | -3.5% | 10.5% | 5.56% | -2.35% | 5.55% | 0% | 7.77% | -1.74% | 2.13% | 5.2% | -3.94%
19 | CC(=O)Nc1nc(CN2CCCC2c2cnn(C)c2)cs1 (stereo unspecified) | -7.62% | 20.2% | -9.48% | 17.6% | 9.54% | -6.46% | 6.31% | -5.41% | 7.39% | 21.5% | -5.9%
20 | CCN1CCOC(CNCc2ccccc2OCc2ccccn2)C1 (stereo unspecified) | -2.71% | 5.26% | -13% | -5.97% | -4.39% | 3.24% | 9.56% | 9.07% | 6.4% | 13.6% | -8.14%
21 | O=C(c1cccnc1-n1cncn1)N1CCN(CC2CC2)CC1 | -2.35% | 16.2% | -2.56% | 20.3% | 5.79% | 1.91% | 11.9% | 1.6% | 3.7% | 9.76% | -2.97%

From ChEMBL document CHEMBL3988442, “University of Dundee, Small-Polar-MMV Screening Library” (2021)
